# Screening data as filed in PubChem.
# GPR151 ag: activators of human GPR151, primary screen, cell-based, PathHunter beta-arrestin, luminescence; activation, % at 11.2 µM; 1% of 650,000 active; G-protein coupled receptor 151 (Homo sapiens), Q8TDV0; PathHunter beta-arrestin GPR151 cells; in the data active means activation above about 4.9%;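 further: 0% = median of compound wells and 100% = cells with positive control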
# FBW7 activator: FBW7 E3 ligase activators, primary screen, biochemical, AlphaScreen, human | F-box/WD repeat-containing protein 7 (Homo sapiens), Q969H0 | AlphaScreen FBW7–phospho-cyclin E peptide binding, activator screen | normalized activity (activation), % at 26.1 µM | 0.13% of 650,000 active; in the data active means normalized activity above about 1.9%;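 further: purified mutant Fbw7 with reduced substrate affinity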
# Target sequence (Q969H0 whole entry, looked up): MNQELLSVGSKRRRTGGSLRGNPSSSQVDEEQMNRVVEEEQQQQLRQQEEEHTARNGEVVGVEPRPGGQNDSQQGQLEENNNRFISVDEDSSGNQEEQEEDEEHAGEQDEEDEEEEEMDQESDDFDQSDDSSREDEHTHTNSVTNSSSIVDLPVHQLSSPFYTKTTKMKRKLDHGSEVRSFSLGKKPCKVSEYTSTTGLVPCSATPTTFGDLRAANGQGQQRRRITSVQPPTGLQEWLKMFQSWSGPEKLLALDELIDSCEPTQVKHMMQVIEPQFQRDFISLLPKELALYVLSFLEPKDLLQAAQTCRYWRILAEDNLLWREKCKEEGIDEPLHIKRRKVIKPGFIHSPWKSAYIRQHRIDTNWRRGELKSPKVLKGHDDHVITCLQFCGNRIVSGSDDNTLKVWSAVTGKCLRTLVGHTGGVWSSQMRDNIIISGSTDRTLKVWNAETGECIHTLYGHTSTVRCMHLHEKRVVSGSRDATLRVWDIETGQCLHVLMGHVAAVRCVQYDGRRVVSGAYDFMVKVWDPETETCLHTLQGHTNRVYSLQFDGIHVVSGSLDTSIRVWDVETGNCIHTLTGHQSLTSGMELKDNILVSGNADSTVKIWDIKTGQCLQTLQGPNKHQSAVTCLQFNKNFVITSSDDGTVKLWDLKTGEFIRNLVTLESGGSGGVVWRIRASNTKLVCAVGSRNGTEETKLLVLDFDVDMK
# TEAD-YAP inh: TEAD-YAP interaction inhibition, primary screen, TEAD-YAP interaction inhibitor project, luminescence, HEK-TIYL cells | inhibition, % at 9.12 µM | TEAD-Gal4/YAP UAS-luciferase luminescence | AID 1259422, 2018 | 1.4% of 640,000 active; in the data active means inhibition above about 32%;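 further: 0% = median of test compound wells and 100% = reference inhibitor wells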
# MITF inh: MITF inhibitors, primary screen, biochemical, AlphaScreen, human | 0.91% of 650,000 active | Microphthalmia-associated transcription factor (Homo sapiens), O75030 | inhibition, % at 2.6 µM | AlphaScreen MITF homodimerization, bead proximity signal; in the data active means inhibition above about 50%;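 further: 0% = vehicle wells with protein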
# MITF inh conf: MITF inhibitors, retest of hits, confirmation, biochemical, AlphaScreen, triplicate. shares compounds with MITF inh. AlphaScreen MITF homodimerization, biotin/His-MITF beads. inhibition, % at 2.6 µM. 16% of 4,700 active;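 active means inhibition above a cutoff derived from the DMSO control wells, cut at about 28% in these data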;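 further: 0% = MITF dimer wells with DMSO only; inhibitors lower the bead chemiluminescence by keeping MITF from dimerizing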
# AlphaScreen intf2: AlphaScreen optical interference compounds, counter-screen for MITF inhibitor project, biochemical, triplicate | inhibition, % at 2.6 µM | shares compounds with MITF inh | 7.6% of 4,700 active | LysRS AlphaScreen counterscreen, signal interference;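 active means inhibition above a cutoff derived from the DMSO control wells, cut at about 30% in these data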
# Starred values were filed as active, the others as inactive; / = no result given. Only some compounds are listed: those with a hit (about 3.4% of all), similar ones and a draw of the others.
SMILES,GPR151 ag,FBW7 activator,TEAD-YAP inh,MITF inh,MITF inh conf,AlphaScreen intf2
CCC(C)c1ccccc1OCCCCN1CCNCC1 (centres undefined),-1,0,-4,70*,-15,-3
CCSC1=C(C#N)C(c2ccc(Cl)cc2)CC(=O)N1 (centres undefined),0,0,-2,4,/,/
Cc1cc(C)c(NC(=O)c2sc3nc(-c4ccc(F)cc4)cn3c2C)c(C)c1,1,0,-8,4,/,/
Cc1cc(C)n2nc(N)nc2n1,0,0,3,8,/,/
C1=CCC(CN2CCN(C3CCCCC3)CC2)CC1 (centres undefined),0,0,-1,51*,12,16
CC(=O)c1cccc(-c2ccc(Nc3cccc(N(C)C)c3)nc2)c1,1,-1,-57,6,/,/
CC(Sc1nncs1)C(=O)NC1CCCc2ccccc21 (centres undefined),1,0,-1,-8,/,/
CC(C)CC(c1nnnn1CC1CCCO1)N1CCN(c2cccc(Cl)c2)CC1 (centres undefined),0,0,2,84*,3,9
CCS(=O)(=O)N1CCN(S(=O)(=O)c2ccccc2[N+](=O)[O-])CC1,2,0,9,4,/,/
CCOC(=O)c1cnn(-c2ccccc2Cl)c1CNCCNC(C)=O,-1,0,1,83*,1,-3
CN1CCN(CCOc2ccc(Cl)c(Cl)c2)CC1,0,0,-19,69*,-6,2
COc1ccc(N2C(=O)c3ccccc3NC2c2cccc([N+](=O)[O-])c2)cc1 (centres undefined),-1,1,-23,17,/,/
COc1cc(CN2CCN(Cc3ccc(Br)cc3)CC2)cc(OC)c1O,-1,0,-19,12,/,/
CCOC(=O)c1c(NC(=O)C2C3C=CC(C3)C2C(=O)O)sc2c1CCC2 (centres undefined),-1,0,19,1,/,/
COc1ccc(OC)c(CN2CCN(C3CCC(c4ccccc4)CC3)CC2)c1 (centres undefined),0,0,-4,54*,-2,10
NCCCNc1c2c(nc3cc(-c4ccc(Cl)cc4)nn13)CCC2,1,0,2,54*,13,19
Cc1ccc(C(C)C)c(OCCN(C)C)c1,-1,0,9,54*,6,-1
OC1/C(=C/c2ccc3c(c2)OCO3)Oc2ccccc21 (centres undefined),1,0,-2,53*,-5,-4
CS(=O)(=O)c1cncnc1C1CCCN(C(=O)N2CCCC2)C1 (centres undefined),-1,0,-11,6,/,/
C=CCNCCOc1ccc(C(C)(C)C)cc1C,1,0,10,51*,-12,5
CCOC(=O)CSc1nc2ccc(OC)cc2cc1C,2,0,0,6,/,/
Cc1ccccc1OCC(O)CN1CCN(CC(O)COc2ccccc2C)C(C)C1 (centres undefined),-1,0,3,55*,-6,-5
O=C(N/N=C/c1cc(O)ccc1Br)c1ccncc1,0,1,77*,114*,120*,100*
O=C(Nc1ccc2[nH]ncc2c1)c1ccc(O[C@H]2CCNC2)nc1,-1,0,4,-2,/,/
C=CCc1c(C)nc2c(C(=O)OC)cnn2c1C,0,0,-15,18,/,/
CCN1CCN(C(=O)c2sc3ncnc(N4CCN(c5ccccn5)CC4)c3c2C)CC1,0,0,19,6,/,/
Cc1ccn2c(C(=O)N/N=C\c3ccccc3[N+](=O)[O-])c(C)nc2c1,0,0,-4,-6,/,/
CN1CCCN(Cc2ccc3c(c2)OCO3)CC1,3,0,-4,52*,2,1
COc1ccc(C(=O)COC(=O)c2ccc(Cl)cc2N)cc1,0,0,-2,-4,/,/
Cc1ccc(/C=C/C(=O)NCc2ccco2)o1,-1,0,-10,64*,66*,39*
